About 4,100 (2.2%) of roughly 190,000 compounds were called active. Shown is part of a subset that was picked to be rich in actives. A number with no mark means an inactive call.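 Rule for the calls: active = thallium flux slope and its plate-corrected score both differing from the plate sample mean at a set confidence after two filtering rounds, in either direction; inactive = the rest.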

Chain of Solute carrier family 12 member 5 (Homo sapiens) (Q9H2X9 whole entry, looked up): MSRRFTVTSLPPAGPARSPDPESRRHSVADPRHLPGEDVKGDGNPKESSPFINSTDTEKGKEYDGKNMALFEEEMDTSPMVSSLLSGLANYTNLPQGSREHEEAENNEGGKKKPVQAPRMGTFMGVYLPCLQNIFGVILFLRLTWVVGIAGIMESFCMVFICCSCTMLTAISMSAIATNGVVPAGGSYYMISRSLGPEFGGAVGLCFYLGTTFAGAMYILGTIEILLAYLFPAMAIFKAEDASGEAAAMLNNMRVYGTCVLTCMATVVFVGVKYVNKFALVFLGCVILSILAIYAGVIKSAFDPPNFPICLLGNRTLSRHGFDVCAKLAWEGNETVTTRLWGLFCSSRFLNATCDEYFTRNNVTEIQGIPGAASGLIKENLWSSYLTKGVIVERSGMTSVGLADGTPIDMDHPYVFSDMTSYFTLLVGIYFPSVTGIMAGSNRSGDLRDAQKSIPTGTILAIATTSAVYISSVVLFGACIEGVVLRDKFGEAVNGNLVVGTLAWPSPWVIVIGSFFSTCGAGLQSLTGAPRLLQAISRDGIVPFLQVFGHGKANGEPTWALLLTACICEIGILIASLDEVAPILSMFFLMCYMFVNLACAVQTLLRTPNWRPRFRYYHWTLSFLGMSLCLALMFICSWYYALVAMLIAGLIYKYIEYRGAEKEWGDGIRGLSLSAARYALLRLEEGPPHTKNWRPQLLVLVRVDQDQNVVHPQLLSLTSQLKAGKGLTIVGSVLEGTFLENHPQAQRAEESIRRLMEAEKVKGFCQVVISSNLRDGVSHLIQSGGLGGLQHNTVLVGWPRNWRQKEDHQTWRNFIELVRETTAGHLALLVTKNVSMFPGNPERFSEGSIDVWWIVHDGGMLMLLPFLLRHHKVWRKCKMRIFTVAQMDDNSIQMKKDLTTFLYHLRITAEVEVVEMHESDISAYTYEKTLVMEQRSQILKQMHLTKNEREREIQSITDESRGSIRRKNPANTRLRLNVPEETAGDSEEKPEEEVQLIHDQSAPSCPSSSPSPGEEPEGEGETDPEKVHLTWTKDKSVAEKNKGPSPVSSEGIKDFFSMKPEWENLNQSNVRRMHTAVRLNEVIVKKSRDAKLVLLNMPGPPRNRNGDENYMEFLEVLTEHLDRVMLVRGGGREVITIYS

The test addresses Solute carrier family 12 member 5 (Homo sapiens) (UniProt Q9H2X9). As to the kind of experiment: KCC2 cotransporter modulators, thallium flux, primary screen, cell-based, HEK293 KCC2, FluoZin-2 fluorescence, MLSMR (AID 1456).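 Note: slope of fluorescence scaled to starting intensity during 10 to 20 s after thallium.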 The following applies: KCC2 cells, thallium flux FluoZin-2 fluorescence; at 10 µM.
With `O=C(CCCN1C(=O)/C(=C\c2ccccc2)SC1=S)Nc1ccccc1O`, the B-score of Tl+ flux slope (higher = more flux/activation; lower = inhibition) is 0.281.
The result for `O=C(Nc1ccccc1)Nc1nc2ccccc2s1` reads 0.018.
Regarding `Cc1ccc(OC(=O)c2cc3ccccc3o2)cc1`, the B-score of Tl+ flux slope (higher = more flux/activation; lower = inhibition) was 0.278.
Next, `CCc1nnc(NC(=O)c2cccc(S(=O)(=O)N(C)c3ccc(OC)cc3)c2)s1`: -0.265; `O=C(NC(CC(=O)N1CCN(c2ccccc2)CC1)c1ccccc1)c1ccccc1Cl` (configuration not stated): -2.77 (active); `CC(=O)Nc1nc2ccccc2n1Cc1ccc(C)cc1`: 0.76.
Next, `CN(c1ccccn1)c1ncnc2[nH]ncc12`: 0.0938.
The result for `Cc1ccccc1N/N=C/c1ccc(N2CCOCC2)cc1` reads 3.06 (active); that for `C=CCn1c(=S)sc2c(=O)[nH]c(C)nc21`, -0.647; that for `O=C(NCc1ccco1)C1CCCN(S(=O)(=O)c2ccccc2)C1` (configuration not stated), -0.4.
With `CCn1c(CN2C(=O)CSc3ccccc32)n[nH]c1=S`, the B-score of Tl+ flux slope (higher = more flux/activation; lower = inhibition) is 0.96.
The result for `Cc1csc(NC(=S)Nc2cccc(Cl)c2)n1` reads 63.6 (active).
The result for `O=C(CSc1nc2ccccc2o1)N/N=C/c1ccccc1C(=O)O` reads 0.867.
Next, `Cc1ccc(C(=O)NNC2=Nc3cc([N+](=O)[O-])ccc3OC2)cc1`: 0.865.
Turning to `COc1cc(C(F)(F)F)c(C(=O)N(C)c2ccc(Cl)cc2)cn1`, the B-score of Tl+ flux slope (higher = more flux/activation; lower = inhibition) is 0.047.
Next, `C/C(=N/NC(=O)CC(=O)N/N=C(\C)c1ccc([N+](=O)[O-])cc1)c1ccc([N+](=O)[O-])cc1`: -0.738; `Cc1nnc(SCC(=O)N2CCc3ccccc32)n1-c1ccccc1`: 0.58; `COc1cc(OC)c(OC)cc1/C=N/Nc1ncnc2c1[nH]c1ccc(C)cc12`: -1.07.
The result for `Cc1onc(-c2ccc(Cl)cc2)c1-c1ccnn1S(=O)(=O)c1ccc(Cl)cc1` reads 0.0713; that for `COCCNC(=S)N1CCN(C)CC1`, 1.24; that for `CNC(=O)/C(=C\C=C\c1ccccc1)NC(=O)c1ccc([N+](=O)[O-])cc1`, -6.01 (active).
In the case of `COc1cccc(-c2nnc(NC(=O)c3ccc(S(=O)(=O)N(CC(C)C)CC(C)C)cc3)o2)c1`, the B-score of Tl+ flux slope (higher = more flux/activation; lower = inhibition) was 18.6 (active).
The result for `COC(=O)c1nc2ccccc2s1` reads -0.0154; that for `CC1Cc2ccccc2N1S(=O)(=O)c1ccc(Cl)nc1` (configuration not stated), -1.44.
Turning to `O=C(N/N=C/c1ccc(Br)o1)c1cncc(Br)c1`, the B-score of Tl+ flux slope (higher = more flux/activation; lower = inhibition) is 7.4 (active).
`Cc1ccc(-c2cc(C(=O)N3CCc4ccccc4C3)no2)cc1`: the B-score of Tl+ flux slope (higher = more flux/activation; lower = inhibition) was 0.312.
Next, `O=C(COc1ccccc1)NCc1ccc2c(c1)OCO2`: -0.24; `COc1cccc(NC(=S)NCc2ccccn2)c1`: -0.247; `C=CCNC(=O)CSc1nc2scc(-c3ccco3)c2c(=O)n1CC=C`: -0.677.
Next, `O=C(Cn1c(-c2ccc(Cl)cc2)noc1=O)N1CCN(c2ccccc2F)CC1`: -4.49 (active).
Next, `COC(=O)[C@H](CC(C)C)NC(=O)N1CCCCC1C` (some centres not stated): -0.124; `CCN1CCN(c2nc(Nc3cccc(F)c3)nc(N)c2[N+](=O)[O-])CC1`: -0.953; `O=C(CSc1nnc2n1CCCN2)c1ccccc1`: -0.0921.
For the compound `O=S(=O)(Nc1n[nH]c(C(F)(F)F)n1)c1ccccc1`, the B-score of Tl+ flux slope (higher = more flux/activation; lower = inhibition) was -2.65.
Next, `O=C(Nc1ccccc1)N1CCN(Cc2ccccc2)CC1`: -0.481.
Next, `CCc1ccc(-n2c(SCc3cc(=O)n4cc(Br)ccc4n3)nc3[nH]ncc3c2=O)cc1`: -1.01.
Next, `CCOC(=O)C(=Cc1ccccc1OC)C(=O)OCC`: -0.438.
Turning to `Cn1c(=O)cc(OCC(=O)N2CCN(c3ccccc3F)CC2)c2ccccc21`, the B-score of Tl+ flux slope (higher = more flux/activation; lower = inhibition) was -0.0376.
Next, `Cc1ccc(C)c(NC(=S)NNC(=S)Nc2ccc(C(C)C)cc2)c1`: 4.26 (active); `N#Cc1ccc(C(=O)Nc2cccc3cccnc23)c(F)c1`: 0.429; `COc1cccc(NC(=O)CN(C)CC(=O)Nc2ccc3c(c2)CCC3)c1`: -0.353.
Next, `O=C(NC(Nc1nc2ccc([N+](=O)[O-])cc2s1)(C(F)(F)F)C(F)(F)F)c1ccccc1`: 18.8 (active); `Cn1c2ccccc2c2cc(/C=C(\NC(=O)c3ccccc3)C(=O)NCC(=O)O)ccc21`: 0.
Take `O=C(CC1SC(=Nc2ccccc2F)N(CCN2CCOCC2)C1=O)Nc1ccc(F)cc1F` (configuration not stated): the B-score of Tl+ flux slope (higher = more flux/activation; lower = inhibition) was 0.206.
The result for `COC(=O)c1sccc1NC(=O)CC1C(=O)NCCN1C(=O)Nc1ccc(F)cc1F` (configuration not stated) reads -0.52.
Take `CCNC(=S)Nc1ccc(OC(F)(F)F)cc1`: the B-score of Tl+ flux slope (higher = more flux/activation; lower = inhibition) is -0.759.
The result for `CCNC(=S)NNC(=O)Cc1ccccc1` reads 0.737; that for `Cc1noc(C)c1C(=O)OCC(=O)N1CCN(S(=O)(=O)c2ccc3ccccc3c2)CC1`, -0.121; that for `O=C(CC1C(=O)NCCN1Cc1ccc(-c2ccccc2)cc1)NCC1CCOCC1` (configuration not stated), 0.966.
Regarding `COC(=O)c1cc2occc2n1Cc1nc(-c2ccccc2C)oc1C`, the B-score of Tl+ flux slope (higher = more flux/activation; lower = inhibition) is 0.574.
With `Cc1ccccc1-c1nc(C#N)c(NCc2ccco2)o1`, the B-score of Tl+ flux slope (higher = more flux/activation; lower = inhibition) is -0.237.
Next, `FC(F)Oc1ccccc1NC(=S)Nc1cccc(Cl)c1Cl`: 6.89 (active).
`Cc1c(NC(=O)CSc2nnnn2-c2ccc(C(=O)O)cc2)c(=O)n(-c2ccccc2)n1C`: the B-score of Tl+ flux slope (higher = more flux/activation; lower = inhibition) is 1.95.
Next, `Cc1ccc(C(=O)NC(=S)NCc2cccnc2)cc1`: 1.21; `O=c1oc2ccccc2cc1-c1cn(-c2ccccc2)c(=S)[nH]1`: 7.21 (active); `Cn1c(CC2Sc3ccccc3NC2=O)nnc1SCC(=O)c1ccc(Cl)cc1` (configuration not stated): -2.19.
Next, `CCOC(=O)C1CCCN(C(=O)/C=C/c2ccc(OC)cc2)C1` (configuration not stated): -0.769; `Cc1[nH]n(-c2ccc(Cl)cc2)c(=O)c1/C=N/n1c(C)nc2ccccc2c1=O`: 1.71; `Cc1cc(N2CCN(c3ccc(F)cc3)CC2)n2ncnc2n1`: 0.197.
Next, `Cc1ccc(-c2csc(NNC(=O)c3ccccc3)n2)cc1`: -5.47; `CCOC(=O)c1nnn2c1nc(N1CCN(c3ccccc3)CC1)c1ccccc12`: -2.78; `Cc1ccc(NC(=S)NC2CCCC2)cc1`: -0.0505.
On to `CC(C)n1cnc2c(Nc3cccc(Cl)c3)nc(N(CCO)CCCO)nc21`, for which the B-score of Tl+ flux slope (higher = more flux/activation; lower = inhibition) is -2.56 (active).
On to `COc1ccc(S(=O)(=O)N(CC(=O)N/N=C/c2ccccc2C(=O)O)c2ccccc2OC)cc1`, for which the B-score of Tl+ flux slope (higher = more flux/activation; lower = inhibition) was 0.515.
Turning to `Cc1nn(-c2ccccc2)c2sc(C(=O)N(Cc3ccco3)C(C)C(=O)NC(C)(C)C)cc12` (configuration not stated), the B-score of Tl+ flux slope (higher = more flux/activation; lower = inhibition) was 8.53 (active).
The result for `S=C(Nc1ccc(Br)cc1Cl)NC1CCN(Cc2ccccc2)CC1` reads -1.46; that for `COCCCNC(=O)CSc1nc2ccc(N3CCOCC3)cc2c(=O)n1CCc1ccccc1`, 2.34.
The result for `NS(=O)(=O)c1ccc(NC(=S)Nc2ccc(Br)c(Cl)c2)cc1` reads 0.559; that for `CC(C)(C)NC(=O)NC(=O)COC(=O)Cc1ccc(Cl)cc1Cl`, 0.383; that for `CC(C)N1CCC(=NNc2ccc([N+](=O)[O-])cc2S(=O)(=O)N2CCOCC2)CC1`, 0.0282.
Next, `COc1ccc(S(=O)(=O)Nc2cccnc2)c(Cl)c1Cl`: 0.54.
Take `S=c1[nH]nc(-c2ccco2)n1/N=C/c1ccc(Br)s1`: the B-score of Tl+ flux slope (higher = more flux/activation; lower = inhibition) was 12.6 (active).
Next, `COc1ccc(C(=O)C2CCCN(C(=O)c3cnsn3)C2)c(C)c1` (configuration not stated): -0.0096; `Cn1nc(C(F)(F)F)cc1C(=O)O`: 1.56; `O=C(Nc1ccncc1)c1cc2ccccc2o1`: 2.22.
As to `CCn1cc(C(=O)NCCCN2CCCCCC2)c(=O)c2cc(S(=O)(=O)N3CCc4ccccc4C3)ccc21`, the B-score of Tl+ flux slope (higher = more flux/activation; lower = inhibition) is 0.575.
Next, `Fc1ccc(COc2cccc(-c3n[nH]c(=S)o3)c2)cc1`: 69.9 (active); `CC(=O)c1sc(NC(=O)c2ccc(C)cc2)nc1C`: 0.0252.
The result for `Cc1ccc(Cc2nc(-c3cccc(C)c3)no2)cc1` reads -0.589; that for `C=CCn1c(=S)[nH]c2nc3c(cc2c1=O)COC(C)(C)C3`, 3.61 (active); that for `Cc1nnsc1C(=O)NCc1c(F)cccc1Cl`, 0.221.
For `O=C(O)CCCCCCCCCC[n+]1ccccc1`, the B-score of Tl+ flux slope (higher = more flux/activation; lower = inhibition) is 0.183.
Next, `O=C(NNc1cc(Cl)cc(Cl)c1)c1c(F)cccc1Cl`: -0.755.
Next, `Cc1cccc(NC(=O)c2ccc([N+](=O)[O-])o2)c1`: -0.0536; `CCOC(=O)C1=C(N)N2C(=O)C(C)SC2=C(C(=O)OCC)C1c1cc(OC)c(OC)c(OC)c1` (configuration not stated): -0.308; `CCOc1ccccc1C1CC(c2ccc(Cl)cc2)Nc2nc(N)nn21` (configuration not stated): -3.62 (active).
Consider `CCn1c(-c2ccncc2)n[nH]c1=S`, for which the B-score of Tl+ flux slope (higher = more flux/activation; lower = inhibition) is -0.798.
Next, `CC(=O)NNC(=O)c1csc(Cc2c(Cl)sc3ccc(Cl)cc23)n1`: 13.6 (active); `NS(=O)(=O)c1ccc(NC2=CC(c3ccc(F)cc3)N(c3ccc(S(N)(=O)=O)cc3)C2=O)cc1` (configuration not stated): -4.18; `CCCNc1ncnc2sc(C)c(C)c12`: -0.897.
The result for `Cc1ccc(-n2c(O)c(C=Nc3ccc(S(=O)(=O)Nc4ncccn4)cc3)c3ccccc3c2=O)cc1C` reads -0.0402; that for `COCc1cc(=O)oc2cc(NS(=O)(=O)c3ccc(C)cc3)ccc12`, 0.0356.
For `CC(C)(C)OC(=O)NCCCCCC(=O)N/N=C/c1coc2ccccc2c1=O`, the B-score of Tl+ flux slope (higher = more flux/activation; lower = inhibition) was -2.19.
Next, `Cc1ccc(C(O)P(=O)(OC(C)C)c2ccc(N(C)C)cc2)cc1` (configuration not stated): 0.0994; `CCC(=O)NC(=Nc1nc2ccccc2s1)NC(=O)CC`: 41 (active).
Next, `N/C(=N\OC(=O)Nc1ccccc1)c1ccno1`: 0.175; `O=C(CCc1ccccc1)Nc1ncc([N+](=O)[O-])s1`: -3.

The record behind these values is PubChem BioAssay AID1456 (Vanderbilt High Throughput Screening Facility, 2008).
